In assay [1] the target is Ubiquitin carboxyl-terminal hydrolase 2 (Homo sapiens) (UniProt O75604). The assay can be described thus: qHTS for Inhibitors of Ubiquitin-specific Protease USP2a Using CHOP2 as the Reporter: K484 Substrate (AID 652173).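 Note: cleavage of internally quenched K48 di-ubiquitin substrate measured as rising fluorescence over time; potency is the fitted concentration of half-maximal effect; nearly all actives have a fitted effect of over 70% in size.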 In a few lines:
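Kinetic fluorescence (Ex 525/Em 598) tracked cleavage of an internally quenched K48 di-ubiquitin substrate, added as a 100 nM solution. The enzyme was added as a 5 nM USP2 solution before compound pinning, with no-enzyme controls. Buffer: Tris pH 8, beta-mercaptoethanol, CHAPS.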

The target in assay [2] is Calcium and integrin-binding protein 1 (Homo sapiens) (UniProt Q99828). The assay can be described thus: Primary qHTS for Identification of Calcium Integrin Binding Protein 1 (CIB1) Competitor (AID 1508620).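 Note: GST tagged CIB1 binding a fluorescein labelled alphaIIb integrin peptide tracer; top concentration of the series differs between compounds.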 In a few lines:
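Fluorescence polarization competition: CIB1-GST (1 uM final) preincubated with compound 15 min at room temperature, then FITC-labeled alphaIIb peptide (100 nM final) added for another 15 min. Polarization read at Ex 480/Em 540.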

Assay [3] can be described thus: qHTS for Inhibitors of Ubiquitin-specific Protease USP2a Using CHOP2 as the Reporter: Cytotox Assay (AID 652170). Note: nearly all actives have a fitted effect of over 70% in size. Note: potency is the fitted concentration of half-maximal effect. In a few lines:
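Cytotoxicity read as ATP luminescence (CellTiter-Glo) after 72 hr compound treatment at 37 deg C. Cells: HCT116, 600/well in DMEM plus 10% FBS. Normalization between DMSO-treated cells and cell-free wells.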

Results filed as inconclusive are left out. A number with no mark means an inactive call. The source made the active and inactive calls. Calls come from the whole dose curve; as a rule, active = well fitted curve in the direction sought with a large enough effect; inconclusive = small, poorly fitted or top-dose-only effect, or another doubt; inactive = no such curve, though single readings can be large; an effect the other way counts as inactive or inconclusive.

Ubiquitin carboxyl-terminal hydrolase 2 (Homo sapiens), sequence (O75604 whole entry, looked up): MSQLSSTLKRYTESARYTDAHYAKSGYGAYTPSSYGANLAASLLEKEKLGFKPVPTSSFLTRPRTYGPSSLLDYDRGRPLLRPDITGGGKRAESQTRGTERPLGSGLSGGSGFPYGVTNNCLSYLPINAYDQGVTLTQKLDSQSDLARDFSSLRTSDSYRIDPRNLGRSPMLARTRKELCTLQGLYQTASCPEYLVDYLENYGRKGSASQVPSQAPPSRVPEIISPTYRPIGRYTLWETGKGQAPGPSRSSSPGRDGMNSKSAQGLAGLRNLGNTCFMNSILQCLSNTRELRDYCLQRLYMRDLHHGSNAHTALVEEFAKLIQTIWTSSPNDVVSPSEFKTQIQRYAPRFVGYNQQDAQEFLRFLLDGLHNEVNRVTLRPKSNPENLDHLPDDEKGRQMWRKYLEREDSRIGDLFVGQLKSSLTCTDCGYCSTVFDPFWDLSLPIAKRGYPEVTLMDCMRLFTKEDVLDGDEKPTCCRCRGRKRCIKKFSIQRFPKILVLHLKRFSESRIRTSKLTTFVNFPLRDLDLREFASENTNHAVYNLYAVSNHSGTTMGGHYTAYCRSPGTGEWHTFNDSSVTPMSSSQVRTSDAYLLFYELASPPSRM
Calcium and integrin-binding protein 1 (Homo sapiens), sequence (Q99828 whole entry, looked up): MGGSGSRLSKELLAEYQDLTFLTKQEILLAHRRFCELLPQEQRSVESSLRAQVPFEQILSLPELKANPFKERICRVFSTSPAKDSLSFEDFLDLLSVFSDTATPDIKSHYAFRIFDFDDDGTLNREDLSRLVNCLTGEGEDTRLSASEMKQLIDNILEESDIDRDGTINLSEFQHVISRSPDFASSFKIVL

Regarding `Cc1ccc(S(=O)(=O)Nc2ccccc2C(=O)Nc2nc(-c3ccccc3)c(C)s2)cc1`, the Potency in assay [1] is 1.93 µM (active). The Potency result in assay [2] was “inactive”.
As to `O=C(Cc1ccc2ccccc2c1)Nc1ccc(S(=O)(=O)Nc2nccs2)cc1`, the Potency result in assay [3] and in assay [2] was “inactive” in each case. In assay [1], the Potency is 12.2 µM (active).
`Cc1ccc(-c2cc(C(=O)Nc3ccccc3Cl)c3ccccc3n2)cc1C`: the Potency result in assay [3] and in assay [2] was “inactive” each time. Moreover, the Potency in assay [1] is 13.7 µM (active).
With `Cc1ccc(S(=O)(=O)Nc2ccccc2C(=O)Nc2cccc(-c3ccccc3)c2)cc1`, the Potency in assay [3] was 16.6 µM (active); in assay [1] it was 2.17 µM (active). Besides, the Potency entry in assay [2] was “inactive”.
Consider `Cc1ccc(S(=O)(=O)Nc2ccccc2C(=O)Nc2ccc(-c3ccccc3)cn2)cc1`, for which the Potency in assay [1] is 2.17 µM (active). Moreover, in assay [2], the Potency result was “inactive”.
The corresponding values for `Cc1ccc(S(=O)(=O)n2cc(C(=O)Nc3nc(-c4ccccc4)cs3)c3ccccc32)cc1` are 6.11 µM (active) and “inactive”.
The corresponding values for `Cc1ccc(C(=O)Nc2ccccc2C(=O)Nc2nc(-c3ccccc3)cs2)cc1` are 5.44 µM (active) and “inactive”.
The corresponding values for `Cc1ccc(C(=O)[C@H]2CC[C@@H](C(=O)Nc3ccc(S(=O)(=O)Nc4nccs4)cc3)C2)cc1C` are 3.85 µM (active) and “inactive”.
Consider `COc1cc(NS(=O)(=O)c2ccc(C)cc2)cc(C(=O)Nc2nc(-c3ccccc3)cs2)c1`, for which, in assay [1], the Potency is 2.43 µM (active). Moreover, the Potency entry in assay [2] is “inactive”.
On to `Cc1ccc(S(=O)(=O)Nc2ccc(C(=O)Nc3ncc(-c4ccccc4)s3)cc2)cc1`, for which the Potency in assay [1] is 2.43 µM (active). For the same compound, the Potency result in assay [2] was “inactive”.
Turning to `Cc1ccc(-c2cc(C(=O)NCc3ccc(S(C)(=O)=O)cc3)c3ccccc3n2)cc1C`, the Potency in assay [1] is 10.9 µM (active). For the same compound, in assay [2], the Potency entry is “inactive”.
With `Cc1ccc(S(=O)(=O)N(C)c2ccccc2C(=O)Nc2nc(-c3ccccc3)cs2)cc1`, the Potency entry in assay [3] and in assay [2] was “inactive” each time. In addition, the Potency in assay [1] is 6.11 µM (active).
Regarding `Cc1ccc(-c2cc(C(=O)Nc3ccc(S(=O)(=O)NCc4nccs4)cc3)c3ccccc3n2)cc1C`, the Potency result in assay [3] and in assay [2] was “inactive” throughout. Also, in assay [1], the Potency is 3.43 µM (active).
On to `Cc1ccc(CNc2ccccc2C(=O)Nc2nc(-c3ccccc3)cs2)cc1`, for which, in assay [1], the Potency was 21.7 µM (active). Also, the Potency entry in assay [2] is “inactive”.
For the compound `CC(C)Oc1ccccc1C(=O)Nc1nc(-c2ccccc2)cs1`, the Potency entry in assay [3] and in assay [2] was “inactive” each time. Besides, in assay [1], the Potency was 17.2 µM (active).

For the origin of these results see PubChem BioAssay (NCATS).
